From PubChem BioAssay
Only some compounds are listed: those with a hit (about 4.9% of all), similar ones and a draw of the others.
Beta cell apopt: blocks beta cell apoptosis; INS-1E cytokine-induced death, ATP luminescence, 48 h; percent of positive-control rescue, neutral wells zero; protection from apoptosis, % (test concentration not listed); actives 0.8% (n = 300,000); AID 435005;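 active means Every replicate reaches about 75%, or at least half do and their mean reaches it too, limit read from the data; inconclusive means At least half of replicates reach the limit but their mean does not; inactive means Under half of replicates reach the limit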;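 further: 0% = cytokine-treated negative control wells and 100% = positive control rescue; higher means more ATP so stronger rescue from cytokine killing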
Mdm2 MdmX PPI: human Mdm2/MdmX binding inhibition; actives 3% (n = 330,000); O15151+Q00987; SaOS-2 split-luciferase Mdm2/MdmX complementation, luminescence; inhibition, % at 8 µM;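 active means inhibition of at least 50% at 8 µM in the primary screen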
CSC inhib: cancer stem cell inhibition; actives 1.1% (n = 300,000); cancer stem cell-like cells viability, luminescence; AID 2717; inhibition, % at 7.5 µM; in the data active means inhibition above about 75%; inconclusive means no clear call, values can overlap the other calls; tested in HMLE shEcad cells
Calb FLC: C. albicans growth modulation with fluconazole; C. albicans CaCi-2 (fluconazole-resistant clinical isolate) + fluconazole, Alamar Blue growth, 48 h; growth inhibition, % (concentration not given with the values); actives 0.57% (n = 300,000); AID 1979;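 active means growth inhibition above about 58% in most replicates, limit read from the data, passing the limit was not always enough; inconclusive means exactly half the replicates above a set limit; inactive means most replicates below a set limit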;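 further: all wells also contain fluconazole at 8 µg/ml as a sub-toxic cotreatment; 0% = median of DMSO wells and 100% = median of geldanamycin control wells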
PP5 inh: blocks human protein phosphatase 5 activity | P53041 | purified PP5c, OMFP substrate fluorescence | actives 0.18% (n = 320,000) | inhibition, % at 6.7 µM;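 active means inhibition above the campaign's mean inhibition across all tested compounds plus 3 SD, cut at about 9.5% in these data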;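 further: 0% = DMSO only and 100% = 100 µM cantharidin control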
PP1 inh: PP1-alpha (human) inhibition in PP5 counter-screen | inhibition, % at 6.7 µM | actives 0.9% (n = 320,000) | AID 2235 | purified PP1alpha, OMFP fluorescence | P62136;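 active means inhibition above the mean inhibition of all tested compounds plus 3 SD, computed separately for each screening campaign, cut at about 15% in these data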
Target sequence (P62136 whole entry, looked up): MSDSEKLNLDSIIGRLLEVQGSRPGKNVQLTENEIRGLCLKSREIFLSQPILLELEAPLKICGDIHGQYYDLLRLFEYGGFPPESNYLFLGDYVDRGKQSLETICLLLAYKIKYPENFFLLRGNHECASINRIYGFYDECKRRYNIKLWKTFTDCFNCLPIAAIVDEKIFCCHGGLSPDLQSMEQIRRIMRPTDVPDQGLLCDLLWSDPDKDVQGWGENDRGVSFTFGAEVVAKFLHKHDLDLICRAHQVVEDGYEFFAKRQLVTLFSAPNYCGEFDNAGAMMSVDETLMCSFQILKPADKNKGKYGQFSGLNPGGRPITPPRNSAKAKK
Mdm2 MdmX conf: human Mdm2/MdmX binding inhibition, confirmed. shares compounds with Mdm2 MdmX PPI. luminescent assay. inhibition, % at 8 µM. actives 55% (n = 10,000). AID 489028; in the data active means inhibition above about 40%
FLuc counter: counter-screen for Mdm2/MdmX inhibitors: full-length luciferase | shares compounds with Mdm2 MdmX PPI | inhibition, % at 8 µM | SaOS-2 full-length luciferase counterscreen, luminescence | actives 77% (n = 6,200);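 active means mean inhibition at 8 µM reaching about 37%, which flags the compound as non-specific, limit read from the data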;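 further: p53-null SaOS-2 cells with luciferase driven by a doxycycline-inducible promoter; compound on cells about two nights before reading with doxycycline added after day one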
An asterisk follows results filed as active.

`CCC1SC(CC)C(=O)N(CC(=O)Nc2ccc3c(c2)OCO3)C1=O` (stereo not drawn) gave Beta cell apopt -3, Mdm2 MdmX PPI -34, CSC inhib 3, Calb FLC -16, PP5 inh 5 and PP1 inh -2.
For N/C(=N\OC(=O)c1ccc(Br)cc1)c1ccccc1 the results were Beta cell apopt 8, Mdm2 MdmX PPI -115, CSC inhib 1, Calb FLC 4, PP5 inh 1 and PP1 inh -3.
Cn1c(=O)c(C(=O)NNC(=O)c2ccc(Br)cc2)c(O)c2ccccc21 was read as Beta cell apopt 6, Mdm2 MdmX PPI 54*, CSC inhib inconclusive, Calb FLC 0, PP5 inh 0, PP1 inh 0 and Mdm2 MdmX conf 30.
Screening COc1cc2ccccc2cc1C(=O)N(CCN(C)C)c1nc2c(OC)ccc(OC)c2s1 returned Beta cell apopt -1, Mdm2 MdmX PPI 61*, CSC inhib 37, Calb FLC 37, PP5 inh 4, PP1 inh 6, Mdm2 MdmX conf 22 and FLuc counter 66*.
`CC(C)CCn1c(Sc2nc3ccccc3o2)nc2c1c(=O)[nH]c(=O)n2C` gave Beta cell apopt -10, Mdm2 MdmX PPI 61*, CSC inhib 20, Calb FLC 35, PP5 inh 2, PP1 inh 1, Mdm2 MdmX conf 46* and FLuc counter 41*.
CC(=O)Nc1ccc(S(=O)(=O)Nc2ccc3c(c2)n(C)c(=O)n3C)c(C)c1 was read as Beta cell apopt 1, Mdm2 MdmX PPI -16, CSC inhib -11, Calb FLC 0, PP5 inh 2 and PP1 inh -3.
COc1ccccc1CC(=O)Nc1ccc(S(=O)(=O)N(C)C2CCN(C)CC2)cc1 was read as Beta cell apopt 0, Mdm2 MdmX PPI 13, PP5 inh 1 and PP1 inh -1.
`Cc1ccc(C(=O)O/N=C(\N)c2ccccc2)c(Cl)c1` gave Mdm2 MdmX PPI 80*, CSC inhib -8, Calb FLC -1, PP5 inh 0, PP1 inh 3, Mdm2 MdmX conf 58* and FLuc counter 120*.
O=C(NCCN1C(=O)S/C(=C\c2ccc(Cl)c([N+](=O)[O-])c2)C1=O)C1=COCCO1 was read as Beta cell apopt -2, Mdm2 MdmX PPI 96*, CSC inhib 52, PP5 inh -1, PP1 inh 1, Mdm2 MdmX conf 58* and FLuc counter 57*.
`COc1ccc2[nH]c3c(c2c1)CCN1C(=O)C(CC(=O)NCC24CC5CC(CC(C5)C2)C4)C[C@H](C(=O)N2CCOCC2)[C@@]31CCC1CCCC1` (stereo partly drawn) gave Mdm2 MdmX PPI 77*, Mdm2 MdmX conf 68* and FLuc counter 43*.
`COc1ccc(NC(=O)Cc2c(SC)c3ccccc3n2Cc2ccccc2)cc1` gave Beta cell apopt 23, Mdm2 MdmX PPI 69*, CSC inhib -1, Calb FLC -3, PP5 inh -2, PP1 inh -2, Mdm2 MdmX conf 40 and FLuc counter 90*.
`CN(C)c1cc[n+](CC(=O)c2ccc(-c3ccccc3)cc2)cc1` gave Beta cell apopt 106*, Mdm2 MdmX PPI 60*, CSC inhib 13, Calb FLC 112*, PP5 inh -2, PP1 inh 1, Mdm2 MdmX conf 44* and FLuc counter 48*.
`CCCc1nc(C(C)(C)O)c(C(=O)O)n1Cc1ccc(-c2ccccc2-c2nn[nH]n2)cc1` gave Mdm2 MdmX PPI 3, CSC inhib -8, Calb FLC 4, PP5 inh 0 and PP1 inh 3.
For COc1ccc2c(c1)-c1c(sn(-c3ccccc3)c1=S)C(C)(C)N2 the results were Beta cell apopt 0, Mdm2 MdmX PPI 31, CSC inhib -7, Calb FLC inconclusive, PP5 inh 1 and PP1 inh -2.
`COc1cc2c(cc1NC(=O)c1ccc(C(C)(C)C)cc1)CCCC2` gave Beta cell apopt 3, Mdm2 MdmX PPI 69*, CSC inhib 58, Calb FLC 0, PP5 inh 3, PP1 inh -22, Mdm2 MdmX conf 74* and FLuc counter 62*.
`C=CCS/C(N)=N\N=C\c1cc(Br)cc([N+](=O)[O-])c1O` gave Beta cell apopt 1, Mdm2 MdmX PPI 24, CSC inhib 25, Calb FLC 12, PP5 inh 1 and PP1 inh -1.
CCOc1ccc(CNC(=O)CCS(=O)(=O)Cc2cccc(Cl)c2)cc1OC was read as Beta cell apopt -1, Mdm2 MdmX PPI -16, CSC inhib 1, Calb FLC 5, PP5 inh 1 and PP1 inh -2.
Cn1cc(CN2CCN(c3ncccn3)CC2)c(-c2cccc(Cl)c2)n1 was read as Beta cell apopt -4, Mdm2 MdmX PPI 12, CSC inhib 15, Calb FLC 46, PP5 inh 0 and PP1 inh 0.
CCN(CC)C(CNC(=O)c1cc(=O)[nH]c2ccccc12)c1ccccc1Cl (stereo not drawn) was read as Beta cell apopt 3, Mdm2 MdmX PPI 5, CSC inhib -3, Calb FLC -3, PP5 inh -2 and PP1 inh 5.
Screening Cc1oc2ccc(O)c(CN3CCOCC3)c2c1C(=O)c1ccc(Cl)cc1 returned Beta cell apopt -7, Mdm2 MdmX PPI 22, CSC inhib 4, Calb FLC 4, PP5 inh 1 and PP1 inh 0.
Screening CC(=O)Nc1ccc(NC(=O)c2ccc(S(=O)(=O)N(C)c3ccccc3)cc2)cc1 returned Beta cell apopt -4, Mdm2 MdmX PPI 30, CSC inhib -13, PP5 inh 2 and PP1 inh 3.
Screening O=C(NC(Cc1c[nH]c2ccccc12)C(=O)Nc1ccc(F)c([N+](=O)[O-])c1)c1cccs1 (stereo not drawn) returned Beta cell apopt 3, Mdm2 MdmX PPI 96*, CSC inhib 39, Calb FLC -18, PP5 inh 5, PP1 inh 2, Mdm2 MdmX conf 87* and FLuc counter 25.
COc1ccc(/C=C2\SC(=S)N(CCC(=O)Nc3cccc(O)c3)C2=O)cc1 was read as Mdm2 MdmX PPI 9 and Calb FLC -3.
CCc1ccc(-c2nc(CN3CCC(C(=O)NCCN(CC)c4ccccc4)CC3)c(C)o2)cc1 was read as Beta cell apopt 18, Mdm2 MdmX PPI 78*, CSC inhib 16, Calb FLC inconclusive, PP5 inh 5, PP1 inh 0, Mdm2 MdmX conf 80* and FLuc counter 59*.
